KKLEB cytotox: reduces viability of KKLEB cystic fibrosis airway cells; activity change (cytotoxicity), % at 5 µM; 0.36% of 360,000 active; KKLEB CF airway cells viability, ATPlite luminescence, overnight; hits give low values; cells stimulated with P. aeruginosa culture filtrate;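 active means corrected activity change at or below -50% at 5 µM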
Peg3 promoter: Peg3 promoter activity inhibition | HeLa PEG-Prom luciferase reporter, luminescence, overnight | 1.7% of 360,000 active | inhibition, % at 20 µM;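 active means inhibition of at least 50% at 20 µM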
CHOP inhibitor: CHOP inhibition in unfolded protein response | CHO-K1 CHOP-promoter luciferase, tunicamycin-induced, 15-18 h | inhibition, % at 10 µM | 3.8% of 220,000 active;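 active means compounds that reduced the stress-induced luciferase reporter signal by more than about 70% of percent inhibition, limit read from the data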;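 further: 0% = tunicamycin plus vehicle and 100% = wells without tunicamycin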
MITF TRPM1 inh: inhibitors of MITF-driven TRPM1 promoter in melanoma cells; 0.83% of 330,000 active; AID 488899; inhibition, % at 12.5 µM; SK-MEL-5 TRPM1 promoter luciferase, 24 h;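 active means mean inhibition across replicates of 60% or more, whatever share of single replicates reaches that level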
HIF-2a inh: HIF-2a inhibition | 786-0 RCC cells HIF-2a reporter, luciferase luminescence, overnight | inhibition, % at 18.8 µM | 0.72% of 360,000 active | AID 624352;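 active means inhibition of the luminescence signal of 40% or more relative to plate controls, in a single-dose primary screen at 18.75 µM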
CF NFkB block: cystic fibrosis NF-kB activation inhibition; AID 588850; 0.86% of 360,000 active; KKLEB NF-kB-GFP reporter, PAF-induced, GFP fluorescence overnight; inhibition, % at 5 µM;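 active means at least 50% inhibition at 5 µM, scaled per plate between neutral and stimulator controls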;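 further: PAF is a Pseudomonas aeruginosa culture filtrate used as stimulus; plate controls were PAF-stimulated DMSO wells for no effect and unstimulated DMSO wells for full effect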
CF NFkB conf: confirmation of cystic fibrosis induced NF-kB inhibitors; 64% of 1,300 active; inhibition, % at 5 µM; shares compounds with CF NFkB block; KKLEB CF airway cells, PAF-induced NF-kB-GFP fluorescence, overnight; in the data active means inhibition above about 40%;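 further: stimulus PAF is a Pseudomonas aeruginosa filtrate and not platelet activating factor; plate controls were DMSO wells with stimulus for no effect and unstimulated DMSO wells for full effect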
Mdm2 MdmX conf: Mdm2/MdmX (human) interaction inhibition, confirmed | shares compounds with HIF-2a inh | SaOS-2 split-luciferase Mdm2/MdmX complementation, luminescence | inhibition, % at 8 µM | 99% of 740 active | AID 504601;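 active means mean inhibition of the luminescence signal across two replicates at or above 26 percent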
Target sequence (O15151 whole entry, looked up): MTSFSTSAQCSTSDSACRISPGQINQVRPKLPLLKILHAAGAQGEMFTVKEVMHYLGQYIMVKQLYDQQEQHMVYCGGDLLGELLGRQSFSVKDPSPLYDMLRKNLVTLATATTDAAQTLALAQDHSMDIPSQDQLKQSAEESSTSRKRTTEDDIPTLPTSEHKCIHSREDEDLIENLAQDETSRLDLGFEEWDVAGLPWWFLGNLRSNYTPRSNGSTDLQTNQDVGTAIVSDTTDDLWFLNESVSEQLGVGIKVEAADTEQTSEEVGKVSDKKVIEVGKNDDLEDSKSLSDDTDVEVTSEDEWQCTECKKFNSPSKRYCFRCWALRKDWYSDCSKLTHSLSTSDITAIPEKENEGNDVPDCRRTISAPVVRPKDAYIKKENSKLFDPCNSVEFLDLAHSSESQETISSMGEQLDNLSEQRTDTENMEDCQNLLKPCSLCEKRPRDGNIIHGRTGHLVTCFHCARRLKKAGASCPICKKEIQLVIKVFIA
Target sequence (Q00987 whole entry, looked up): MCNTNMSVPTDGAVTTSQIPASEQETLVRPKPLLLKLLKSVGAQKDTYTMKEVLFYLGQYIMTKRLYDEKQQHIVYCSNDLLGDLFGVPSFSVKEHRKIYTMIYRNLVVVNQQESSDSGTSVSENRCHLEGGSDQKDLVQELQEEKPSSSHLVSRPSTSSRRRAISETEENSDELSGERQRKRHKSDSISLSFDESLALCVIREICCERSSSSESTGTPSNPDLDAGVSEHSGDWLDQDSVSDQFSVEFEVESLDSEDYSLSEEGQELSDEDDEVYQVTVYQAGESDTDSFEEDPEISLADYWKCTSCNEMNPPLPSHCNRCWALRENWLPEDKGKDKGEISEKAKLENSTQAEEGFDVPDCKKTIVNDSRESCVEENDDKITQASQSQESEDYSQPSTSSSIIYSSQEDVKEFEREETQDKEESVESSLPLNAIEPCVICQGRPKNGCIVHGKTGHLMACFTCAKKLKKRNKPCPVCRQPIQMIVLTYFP
HIF-2a inh conf: confirmation of HIF-2a inhibitors; shares compounds with HIF-2a inh; 786-0 RCC cells, HIF-2a luciferase reporter luminescence, overnight; inhibition, % at 18.8 µM; 56% of 1,800 active; AID 651580;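 active means mean inhibition across four replicates of at least 40 percent at the single tested concentration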
HIF-1a counter: inhibits HIF-1a reporter, a counter-screen for HIF-2a inhibitors; shares compounds with HIF-2a inh; MiaPaCa-2 HIF-1a luciferase reporter, desferoxamine, overnight; inhibition, % at 18.8 µM; 72% of 1,800 active; AID 651589;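 active means mean inhibition of the reporter signal across four replicates at the single tested dose of 50% or more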
Numbers without * were called inactive; · = not tested or not shown. The list is not random: actives were taken first. Their share in the collection is about 4.3%.

SMILES | KKLEB cytotox | Peg3 promoter | CHOP inhibitor | MITF TRPM1 inh | HIF-2a inh | CF NFkB block | CF NFkB conf | others
NC(=O)c1c(Br)n(C2OC(CO)C(O)C2O)c2ncnc(N)c12 (stereo unspecified) | -30 | 44 | · | 51 | 21 | 61* | 61*
COc1cc(/C=N/n2cnnc2)ccc1OC(=O)N(C)C | 20 | 5 | -19 | 2 | 7 | 2 | ·
Oc1ccc(Br)cc1CN1CCN(c2ccccc2)CC1 | -27 | 13 | 68 | 3 | 2 | 62* | 13
COc1cc(C2c3cc4c(c(O)c3CC3COC(=O)C32)OCO4)cc(OC)c1OC (stereo unspecified) | -11 | -19 | · | 41 | 20 | 51* | 90*
CCOC(=O)c1cnc(SCc2ccc(Cl)c(Cl)c2)nc1N1CC1 | -41 | 31 | · | 34 | -12 | 67* | 38
O=C(Cc1ccc(Cl)c(Cl)c1)N1CCCCC1CN1CCCC1 (stereo unspecified) | · | · | 5 | · | · | · | ·
O=C(CCc1nc(-c2ccccc2F)no1)N1CCC2(CC1)OCCO2 | -4 | 5 | 2 | 2 | 5 | 5 | ·
CNc1cc(Cl)c2nonc2c1[N+](=O)[O-] | -46 | 107* | 107* | 96* | 95* | 84* | 29 | HIF-2a inh conf=93*;HIF-1a counter=106*
CN(C)C1C(=O)C(C(N)=O)=C(O)C2(O)C(=O)C3=C(O)c4c(O)cccc4C(C)(O)C3C(O)C12 (stereo unspecified) | 28 | 14 | · | 1 | 9 | -3 | ·
Nc1ccccc1C(=O)OC1CSC1 | 9 | 3 | 2 | -11 | 10 | 1 | ·
Cc1cccc(C)c1-n1nnnc1C(c1cccs1)N1CCC(n2c(=O)[nH]c3ccccc32)CC1 (stereo unspecified) | -8 | 29 | · | · | 9 | 0 | ·
CSCCC(c1nnnn1C1CCCCC1)N1CCC(n2c(=O)[nH]c3ccccc32)CC1 (stereo unspecified) | 2 | 46 | · | · | -15 | 33 | ·
Cc1nc2cc(-c3ccccc3)nn2c(C)c1CCC(=O)N1CCC2(CC1)OCCO2 | -6 | -41 | 54 | 41 | 70* | 2 | · | HIF-2a inh conf=81*;HIF-1a counter=36
C=CCN1C[C@@H](C)N([C@H](c2ccc(C(=O)N(CC)CC)cc2)c2cccc(OC)c2)C[C@@H]1C | · | · | -16 | · | · | · | ·
NC(=Nc1ccccc1)NN=Cc1c[nH]c2ccccc12 | -45 | 33 | · | 88* | -14 | 67* | 55*
CC1=CC2OC3CC4OC(=O)C=CC=CC(=O)OCCC(C)C(O)C(=O)OCC2(CC1)C4(C)C31CO1 (stereo unspecified) | -20 | 97* | · | 104* | 75* | 90* | · | HIF-2a inh conf=71*;HIF-1a counter=103*
COc1cc2c(cc1OC)CN(c1ccc([N+](=O)[O-])c(C(F)(F)F)c1)CC2 | -9 | 27 | 26 | -2 | 46* | -12 | · | HIF-2a inh conf=-12;HIF-1a counter=36
c1ccc2cc(C3N4CCCN34)ccc2c1 (stereo unspecified) | -3 | -3 | 7 | 0 | -21 | 6 | ·
N#Cc1c(Br)n(C2OC(CO)C(O)C2O)c2ncnc(N)c12 (stereo unspecified) | -24 | 61* | · | 36 | -13 | 73* | 84*
CC1=CC2OC3CC4OC(=O)C=CC=CC(C(C)O)OCC(O)C5(C)OC5C(=O)OCC2(CC1O)C4(C)C31CO1 (stereo unspecified) | -48 | 102* | · | 90* | 78* | 96* | · | HIF-2a inh conf=66*;HIF-1a counter=106*
C[C@H]1CCC[C@@H](O)CCC/C=C/c2cc(O)cc(O)c2C(=O)O1 | 0 | 64* | 44 | 10 | -6 | 51* | 46*
CC(=O)O[C@H]1[C@H]2O[C@]23[C@@H]2CC[C@]4(O)C[C@@H](O)CC[C@]4(C)C2CC[C@]3(C)[C@H]1c1ccc(=O)oc1 (stereo partly specified) | -54* | 101* | · | 79* | 76* | 82* | · | Mdm2 MdmX conf=87*;HIF-2a inh conf=43*;HIF-1a counter=106*
COc1cc2c(cc1/C=C/[N+](=O)[O-])OCO2 | -3 | 110* | 93* | 79* | 71* | 26 | · | HIF-2a inh conf=79*;HIF-1a counter=98*
C[C@@H]([C@@H](O)c1ccccc1)N(C)C(=O)Cc1ccccc1 | 13 | 3 | · | 4 | 13 | -19 | ·
O=c1[nH]c2ccccc2n1C1CCN(C(c2cc3ccccc3o2)c2nnnn2-c2ccc3c(c2)OCCO3)CC1 (stereo unspecified) | -35 | 98* | · | · | -3 | 80* | 106*
SMILES | KKLEB cytotox | Peg3 promoter | CHOP inhibitor | MITF TRPM1 inh | HIF-2a inh | CF NFkB block | CF NFkB conf | others
O=C1CC(N2CCC(n3c(=O)[nH]c4ccccc43)CC2)C(=O)N1c1ccc(F)cc1 (stereo unspecified) | 1 | 3 | -9 | -5 | 23 | 16 | ·
COc1ccc(/C=C2\C(=O)NC(=S)N(C)C2=O)cc1C | 0 | 14 | -11 | 16 | 19 | 0 | ·
CN[C@@H](C)[C@H](O)c1ccccc1 | · | · | 13 | · | · | · | ·
O=C(Nc1ccc(OC(=O)N2CCCCC2)cc1)N1CCOCC1 | 7 | 16 | 47 | 66* | 72* | 15 | · | HIF-2a inh conf=76*;HIF-1a counter=51*
COc1ccc(Oc2cc(NC(=O)c3nn(C)cc3[N+](=O)[O-])cc([N+](=O)[O-])c2)cc1 | -42 | 104* | -54 | 81* | 94* | 59* | 108* | Mdm2 MdmX conf=84*
Oc1c(Br)c(Br)c(Br)c(Br)c1Br | -7 | 48 | · | 2 | -38 | 48 | ·
CCCCCCCC(=O)NC(Oc1ccccc1[N+](=O)[O-])C(Cl)(Cl)Cl (stereo unspecified) | 10 | 7 | 64 | 8 | -16 | 2 | ·
CCC(=NCC1CCCO1)c1c(O)n(-c2ccccc2C)c(=O)[nH]c1=O (stereo unspecified) | 3 | 15 | -14 | -4 | 4 | -14 | ·
COc1ccc(C(c2nnnn2-c2ccc(OC)cc2)N2CCC(n3c(=O)[nH]c4ccccc43)CC2)cc1 (stereo unspecified) | -39 | 68* | · | · | -20 | 92* | 90*
C[C@H](N)CN1CCc2ccc(Br)cc21 | -11 | 2 | 15 | -2 | 7 | 2 | ·
CN(C)CC(C(=O)Cc1ccccc1)c1ccccc1 (stereo unspecified) | -40 | 101* | · | 41 | 97* | 59* | -41 | HIF-2a inh conf=22;HIF-1a counter=106*

High-throughput results (PubChem)
